Measured values from PubChem BioAssay (NCI).
Values joined by “and” are separate entries in the source; they are usually repeats but may differ in a detail not shown here. Equal entries are not always repeated. This is part of a sample that, as a whole, favours compounds with a hit. Of some 79,000 tested, about 15% had one in any assay. Active and inactive are the calls of the source. No stated cut-off is given here; in the data, active means growth inhibition above about 70%; inactive means the rest.

Tests used:
[1] = NCI Yeast Anticancer Drug Screen. Data for the wt1 strain (AID 149);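 further: 0% = growth of vehicle-treated wt1 cultures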; conditions: S. cerevisiae wt1 strain (SPY 50644) growth inhibition, active compounds read high
Procedure, shortened: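 Vehicle-normalised growth inhibition; strain wt1; compound exposure.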

[2] = NCI Yeast Anticancer Drug Screen. Data for the rad50EPP+ strain (AID 151);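 further: 0% = growth of vehicle-treated control cultures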; conditions: S. cerevisiae rad50 mutant strain, active compounds read high
Procedure, shortened: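 In this screen, rad50EPP+ yeast were exposed to compounds. Growth inhibition was scored against vehicle-treated controls.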

[3] = NCI Yeast Anticancer Drug Screen. Data for the rad50 strain (AID 155);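 further: 0% = growth of vehicle-only cultures of the same strain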; conditions: S. cerevisiae rad50 strain growth inhibition, active compounds read high
Procedure, shortened: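 A DNA repair-deficient yeast mutant serves as the test organism; compound-induced growth inhibition is calculated against vehicle-treated cells.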

[4] = NCI Yeast Anticancer Drug Screen. Data for the mec2-1 strain (AID 157); conditions: S. cerevisiae mec2-1 strain, active compounds read high
Procedure, shortened: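 Vehicle-treated cultures served as reference for growth inhibition of compound-exposed mec2-1 yeast.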

[5] = NCI Yeast Anticancer Drug Screen. Data for the rad14 strain (AID 159);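 further: 0% = growth of vehicle-treated control cultures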; conditions: S. cerevisiae rad14 strain growth inhibition, active compounds read high
Procedure, shortened: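 Vehicle-treated cultures served as the baseline for growth inhibition of a DNA repair-mutant yeast strain exposed to each compound.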

[6] = NCI Yeast Anticancer Drug Screen. Data for the sgs1 mgt1 strain (AID 161);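 further: 0% = growth of cultures given vehicle only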; conditions: S. cerevisiae sgs1 mgt1 strain, active compounds read high
Procedure, shortened: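 Genetically altered yeast, compound exposure, growth inhibition relative to vehicle.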

[7] = NCI Yeast Anticancer Drug Screen. Data for the CLN2oe strain (AID 163);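 further: 0% = growth of vehicle-only control cultures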; conditions: S. cerevisiae CLN2oe strain, active compounds read high
Procedure, shortened: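 Inhibition relative to vehicle-treated yeast is reported. Cells: strain with genetic alteration in cell-cycle control, grown with compound.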

[8] = NCI Yeast Anticancer Drug Screen. Data for the cln2 rad14 strain (AID 165);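 further: 0% = growth equal to vehicle treated cultures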; conditions: S. cerevisiae cln2 rad14 strain, active compounds read high
Procedure, shortened: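 Each compound was tested on cln2 rad14 yeast. Inhibition of growth was calculated against vehicle-exposed controls.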

[9] = NCI Yeast Anticancer Drug Screen. Data for the bub3 strain (AID 167); conditions: S. cerevisiae bub3 mutant strain, active compounds read high
Procedure, shortened: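 Inhibition values come from growth of compound-treated mutant yeast normalised to vehicle-treated controls.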

[10] = NCI Yeast Anticancer Drug Screen. Data for the wt2 strain (AID 169);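 further: 0% = growth of vehicle-treated yeast cultures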; conditions: S. cerevisiae wt2 strain growth inhibition, active compounds read high
Procedure, shortened: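 Inhibition of yeast growth was determined after compound treatment, normalised to controls receiving only vehicle.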

[11] = NCI Yeast Anticancer Drug Screen. Data for the mlh1 strain (AID 171);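 further: 0% = growth of vehicle-treated control cultures of the same strain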; conditions: S. cerevisiae mlh1 strain growth inhibition, active compounds read high
Procedure, shortened: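 Vehicle-normalised growth inhibition of a repair- or checkpoint-altered yeast strain following compound treatment.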

[12] = NCI Yeast Anticancer Drug Screen. Data for the sgs1 strain (AID 173);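 further: 0% = growth of vehicle-only control cultures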; conditions: S. cerevisiae sgs1 mutant, active compounds read high
Procedure, shortened: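 Screen format: yeast with repair or checkpoint alterations, compound exposure, growth read relative to vehicle.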

[13] = NCI Yeast Anticancer Drug Screen. Data for the mlh1 rad18 strain (AID 175); conditions: S. cerevisiae mlh1 rad18 strain growth inhibition, active compounds read high
Procedure, shortened: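 Vehicle-treated cultures served as the reference for growth inhibition in a yeast strain carrying DNA damage repair alterations exposed to each compound.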

[14] = NCI Yeast Anticancer Drug Screen. Data for the rad18 strain (AID 177); conditions: S. cerevisiae rad18 mutant growth inhibition, active compounds read high
Procedure, shortened: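 Test articles were incubated with altered yeast defective in DNA damage repair. Results are given as inhibition of growth versus vehicle.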

[15] = NCI Yeast Anticancer Drug Screen. Data for the mgt1 strain (AID 153); conditions: S. cerevisiae mgt1 mutant growth inhibition, active compounds read high
Procedure, shortened: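 mgt1 strain exposed; growth vs vehicle control recorded as inhibition.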

[16] = at 5.0 µM (retest, dose inferred, filed as 0.5)
[17] = at 50.0 µM (retest, dose inferred, filed as 5.0)

Measured: growth inhibition

CC1CC(C)CC(C)C(O)/C(C#N)=C/C=C/CC(C2CCCC2C(=O)O)OC(=O)CC(O)C(C)C1 (stereo unspecified)
inactive: [2]; at 1.2 µM -17% | [2]; at 3.7 µM 21% | [2]; at 11.0 µM 68% | [6]; [16] 15% | [6]; [17] 2% | [8]; [16] 8% | [8]; [17] -20% | [9]; [16] 10% | [9]; [17] -7%
active: [1]; at 1.2 µM 97% | [1]; at 3.7 µM 99% | [1]; at 11.0 µM 99% | [1]; at 33.0 µM 99% | [1]; at 100.0 µM 98% | [2]; at 33.0 µM 93% | [2]; at 100.0 µM 97% | [3]; at 1.2 µM 94% | [3]; at 3.7 µM 97% | [3]; [16] 98% | [3]; at 11.0 µM 97% | [3]; at 33.0 µM 97% | [3]; [17] 98% | [3]; at 50.0 µM 92.6% | [3]; at 100.0 µM 97% | [4]; at 1.2 µM 96% | [4]; at 3.7 µM 98% | [4]; [16] 99% | [4]; at 11.0 µM 98% | [4]; at 33.0 µM 98% | [4]; [17] 99% | [4]; at 50.0 µM 94.5% | [4]; at 100.0 µM 98% | [5]; at 1.2 µM 98% | [5]; at 3.7 µM 98% | [5]; at 11.0 µM 98% | [5]; at 33.0 µM 99% | [5]; at 100.0 µM 98% | [6]; at 50.0 µM 93.7% | [7]; at 1.2 µM 86% | [7]; at 3.7 µM 96% | [7]; at 11.0 µM 97% | [7]; at 33.0 µM 97% | [7]; at 100.0 µM 97% | [8]; at 50.0 µM 92.4% | [9]; at 1.2 µM 93% | [9]; at 3.7 µM 98% | [9]; at 11.0 µM 98% | [9]; at 33.0 µM 98% | [9]; at 50.0 µM 93.3% | [9]; at 100.0 µM 98% | [10]; at 1.2 µM 90% | [10]; at 3.7 µM 100% | [10]; at 11.0 µM 99% | [10]; at 33.0 µM 99% | [10]; at 100.0 µM 98% | [11]; at 1.2 µM 90% | [11]; at 3.7 µM 98% | [11]; at 11.0 µM 98% | [11]; at 33.0 µM 98% | [11]; at 100.0 µM 98% | [12]; at 1.2 µM 95% | [12]; at 3.7 µM 97% | [12]; at 11.0 µM 98% | [12]; at 33.0 µM 97% | [12]; at 100.0 µM 97% | [13]; [16] 98% | [13]; [17] 98% | [13]; at 50.0 µM 91.6% | [14]; at 1.2 µM 96% | [14]; at 3.7 µM 97% | [14]; at 11.0 µM 98% | [14]; at 33.0 µM 97% | [14]; at 100.0 µM 97%

Cc1c2ccccc2cc2ccccc12
inactive: [1]; at 1.2 µM -2% | [1]; at 3.7 µM 1% | [1]; at 11.0 µM 24% | [2]; at 1.2 µM 52% | [15]; at 1.2 µM -2% | [15]; at 3.7 µM 19% | [3]; at 1.2 µM 4% | [3]; at 3.7 µM 36% | [3]; [16] 16% | [4]; at 1.2 µM -2% | [4]; at 3.7 µM 14% | [4]; [16] 35% | [4]; at 11.0 µM 61% | [5]; at 1.2 µM 5% | [5]; at 3.7 µM 21% | [5]; at 11.0 µM 55% | [6]; [16] 34% | [7]; at 1.2 µM 9% | [7]; at 3.7 µM 29% | [8]; [16] 51% | [9]; at 1.2 µM -3% | [9]; at 3.7 µM 7% | [9]; [16] 58% | [9]; at 11.0 µM 49% | [11]; at 1.2 µM 8% | [11]; at 3.7 µM 27% | [12]; at 1.2 µM -14% | [12]; at 3.7 µM 20% | [13]; [16] 65% | [14]; at 1.2 µM 5% | [14]; at 3.7 µM 25%
active: [1]; at 33.0 µM 93% | [1]; at 100.0 µM 98% | [2]; at 3.7 µM 84% | [2]; at 11.0 µM 96% | [2]; at 33.0 µM 98% | [2]; at 100.0 µM 98% | [15]; at 11.0 µM 73% | [15]; at 33.0 µM 99% | [15]; at 100.0 µM 99% | [3]; at 11.0 µM 83% | [3]; at 33.0 µM 98% | [3]; [17] 98% | [3]; at 50.0 µM 98.3% | [3]; at 100.0 µM 98% | [4]; at 33.0 µM 99% | [4]; [17] 99% | [4]; at 50.0 µM 98.6% | [4]; at 100.0 µM 99% | [5]; at 33.0 µM 99% | [5]; at 100.0 µM 99% | [6]; [17] 99% | [6]; at 50.0 µM 98.4% | [7]; at 11.0 µM 82% | [7]; at 33.0 µM 99% | [7]; at 100.0 µM 99% | [8]; [17] 99% | [8]; at 50.0 µM 98% | [9]; at 33.0 µM 95% | [9]; [17] 99% | [9]; at 50.0 µM 98.2% | [9]; at 100.0 µM 99% | [11]; at 11.0 µM 86% | [11]; at 33.0 µM 99% | [11]; at 100.0 µM 99% | [12]; at 11.0 µM 97% | [12]; at 33.0 µM 99% | [12]; at 100.0 µM 99% | [13]; [17] 99% | [13]; at 50.0 µM 97.8% | [14]; at 11.0 µM 76% | [14]; at 33.0 µM 98% | [14]; at 100.0 µM 98%

BrCC[N+]12CC[N+](CCBr)(CC1)C2
active: [1]; at 33.0 µM 82% | [1]; at 100.0 µM 94% | [2]; at 33.0 µM 81% | [2]; at 100.0 µM 92% | [15]; at 33.0 µM 88% | [15]; at 100.0 µM 96% | [3]; at 33.0 µM 87% | [3]; [17] 94% and 89% | [3]; at 50.0 µM 86.7% and 86.5% | [3]; at 100.0 µM 93% | [4]; at 33.0 µM 87% | [4]; [17] 98% and 94% | [4]; at 50.0 µM 92.2% and 89.9% | [4]; at 100.0 µM 95% | [5]; at 33.0 µM 93% | [5]; at 100.0 µM 94% | [6]; [17] 90% and 93% | [6]; at 50.0 µM 89.2% | [7]; at 33.0 µM 78% | [7]; at 100.0 µM 89% | [9]; at 33.0 µM 89% | [9]; [17] 92% and 95% | [9]; at 50.0 µM 86.7% and 87% | [9]; at 100.0 µM 95% | [10]; at 33.0 µM 86% | [10]; at 100.0 µM 95% | [11]; at 33.0 µM 88% | [11]; at 100.0 µM 96% | [13]; [17] 95% and 90% | [13]; at 50.0 µM 90.6% and 86.9% | [14]; at 33.0 µM 89% | [14]; at 100.0 µM 95%
inactive: [1]; at 1.2 µM 1% | [1]; at 3.7 µM 6% | [1]; at 11.0 µM 14% | [2]; at 1.2 µM 9% | [2]; at 3.7 µM 14% | [2]; at 11.0 µM 12% | [15]; at 1.2 µM 12% | [15]; at 3.7 µM -2% | [15]; at 11.0 µM 42% | [3]; at 1.2 µM 14% | [3]; at 3.7 µM 20% | [3]; [16] 40% and 27% | [3]; at 11.0 µM 55% | [4]; at 1.2 µM -4% | [4]; at 3.7 µM 5% | [4]; [16] 43% and 1% | [4]; at 11.0 µM 29% | [5]; at 1.2 µM -13% | [5]; at 3.7 µM -16% | [5]; at 11.0 µM 56% | [6]; [16] 46% and -15% | [7]; at 1.2 µM 1% | [7]; at 3.7 µM -9% | [7]; at 11.0 µM 2% | [9]; at 1.2 µM -5% | [9]; at 3.7 µM -1% | [9]; [16] 34% and -12% | [9]; at 11.0 µM 36% | [10]; at 1.2 µM -33% | [10]; at 3.7 µM -18% | [10]; at 11.0 µM 4% | [11]; at 1.2 µM 12% | [11]; at 3.7 µM -2% | [11]; at 11.0 µM 42% | [13]; [16] 64% and 42% | [14]; at 1.2 µM 10% | [14]; at 3.7 µM 25% | [14]; at 11.0 µM 53%
